Assay outcomes (PubChem BioAssay)
Compounds with a hit are over-represented: about 3.7% of the library has one in this group of screens.
TGFb inhibitor – blocks TGF-b signaling. HepG2 CAGA-GFP TGF-b/SMAD3 reporter, GFP fluorescence, 18 h; TGF-beta stimulated, 500 pg/mL final. Potency, µM (top dose mostly 46.1 µM), inactives show top-dose activity, negative = inhibition, hits mostly inhibitors. hit rate 1.2% among 410,000; note: % is set by controls: 0 for no effect and ±100 for the full control effect; nearly all actives have a fitted effect of over 65% in size
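HEPG2 CAGA-GFP, 1000 cells/well; 2 h settle, 37 C; cpd via pin tool; TGF-b 500 pg/mL final; 18 h, 37 C; GFP imaging ex488/em500-530; %Activity normalised to -TGF-b and +DMSO controls; CRC fit, curve class.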
GLP1R ag – GLP-1 receptor (human) agonism; P43220; HEK293 GLP-1R CRE-luciferase, luminescence, 4-6 h; cells express a hypersensitive GLP-1R form; Potency, µM (titrated, usually from 45.6 µM), for the others: at the highest dose activation, actives largely listed as activators; hit rate 0.007% among 380,000; note: % of control where 0% means no effect
Target sequence (P43220 whole entry, looked up): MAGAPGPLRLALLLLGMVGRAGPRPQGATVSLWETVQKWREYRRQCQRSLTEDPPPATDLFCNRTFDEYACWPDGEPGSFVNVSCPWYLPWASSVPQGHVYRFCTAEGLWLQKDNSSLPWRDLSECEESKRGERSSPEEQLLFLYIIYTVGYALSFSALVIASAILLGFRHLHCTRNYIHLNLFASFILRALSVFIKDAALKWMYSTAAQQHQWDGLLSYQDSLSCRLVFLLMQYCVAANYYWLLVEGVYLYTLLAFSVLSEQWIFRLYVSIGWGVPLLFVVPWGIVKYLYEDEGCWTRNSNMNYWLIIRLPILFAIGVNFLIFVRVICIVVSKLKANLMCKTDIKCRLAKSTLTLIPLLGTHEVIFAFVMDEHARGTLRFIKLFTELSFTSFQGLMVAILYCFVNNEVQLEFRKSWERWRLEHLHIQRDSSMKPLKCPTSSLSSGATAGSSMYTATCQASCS
GLP-1R inv ag – acts as inverse agonist at human GLP-1 receptor | Potency, µM (series often up to 38.3 µM), without a hit: at the highest dose activity change, negative = inhibition, most hits filed as inhibitors | P43220 | HEK293 GLP-1R CRE-luciferase, luminescence, 24 h; GLP-1R form is constitutively active | hit rate 1.6% among 410,000; note: % is set by controls: 0 for no effect and ±100 for the full control effect; nearly all actives have a fitted effect of over 55% in size
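Cells are plated, allowed 12 hours at 37 deg C, then treated with compounds for 24 hr before luciferase detection reagent is added and luminescence is read after 12 min at room temperature. The HEK293 line carries constitutively active GLP-1R with a cAMP-responsive reporter.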
ATXN viability – reduces viability in counter-screen for ATXN expression inhibitors. S2 cells (HEK-293 line with an ATXN2-luciferase reporter) viability, CellTiter-Fluor protease fluorescence, 24 h. Potency, µM (doses to about 56.7 µM), actives largely listed as cytotoxic. hit rate 0.49% among 400,000. AID 651635; note: nearly all actives have a fitted effect of over 40% in size
HepG2 tox-1 – kills HepG2 cells in TGF-b inhibitor counter-screen | HepG2 CAGA-GFP viability, ATP luminescence, 18 h | Potency, µM (top dose mostly 46.1 µM), for inactives: top-dose activity change, negative = cytotoxicity, actives largely listed as cytotoxic | hit rate 0.76% among 410,000 | AID 588856
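HepG2 CAGA-GFP cells (1000/well, DMEM with 1% FBS) received compound, then TGF-beta at 500 pg/mL final, and were incubated 18 hours at 37 degrees C. Viability was read by CellTiter-Glo luminescence. Media-only wells were set as complete cell-killing and DMSO as no toxicity.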
ATXN2 expr inh – inhibitors of ATXN2 expression; HEK-293 ATXN2-luciferase reporter, luminescence, 24 h; Potency, µM (doses to about 57 µM), inactives show at the highest dose activity change, negative = inhibition, hits mostly inhibitors; hit rate 0.72% among 360,000; note: % is set by controls: 0 for no effect and ±100 for the full control effect; nearly all actives have a fitted effect of over 55% in size
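qHTS (up to 57 uM final) was run with 24 h compound exposure of reporter cells at 37 °C. Each well was multiplexed: SteadyGlo luminescence measured ATXN2-luciferase expression after a fluorogenic Gly-Phe-AFC viability readout (25 uM final).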
TGFb confirm – confirmation of TGF-b signaling inhibitors in HepG2 reporter cells. shares compounds with TGFb inhibitor. HepG2 CAGA-GFP TGF-b reporter, GFP fluorescence, 18 h; cells stimulated with TGF-beta, 500 pg/mL. Potency, µM (titrated, usually from 46.1 µM), for inactives: at the top dose activity, negative = inhibition, hits mostly inhibitors. hit rate 63% among 1,600. AID 720534; note: % is set by controls: 0 for no effect and ±100 for the full control effect; nearly all actives have a fitted effect of over 65% in size
HepG2 tox-2 – toxic to HepG2 cells in TGF-b counterscreen. shares compounds with TGFb inhibitor. HepG2 CAGA-GFP viability, ATP luminescence, 18 h; cells stimulated with TGF-beta, 500 pg/mL. Potency, µM (top dose mostly 46.1 µM), inactives show at the top dose activity, negative = cytotoxicity, usual class: inhibitors. hit rate 27% among 1,600; note: % is set by controls: 0 for no effect and ±100 for the full control effect; nearly all actives have a fitted effect of over 70% in size
TGFb CCL64 inh – blocks TGF-b signaling in CCL64 reporter cells | shares compounds with TGFb inhibitor | CCL64 CAGA-GFP reporter, TGF-b stimulated, GFP fluorescence, 18 h | Potency, µM (series often up to 46.1 µM), without a hit: top-dose activity, negative = inhibition, actives largely listed as inhibitors | hit rate 41% among 1,600 | AID 720536; note: nearly all actives have a fitted effect of over 65% in size
TGFb COP inh – TGF-b inhibition validated with COP promoter. shares compounds with TGFb inhibitor. HepG2 COP-GFP TGF-b reporter, GFP fluorescence, 18 h; cells stimulated by added recombinant TGF-beta. Potency, µM (highest dose often 46.1 µM), for inactives: at the top dose activity, negative = inhibition, hits mostly inhibitors. hit rate 3% among 1,600. AID 720537; note: nearly all actives have a fitted effect of over 70% in size
* hit, by the source's call; i = inactive; ? = inconclusive; · = no result given. Calls come from the whole dose curve; as a rule, active = well fitted curve in the direction sought with a large enough effect; inconclusive = small, poorly fitted or top-dose-only effect, or another doubt; inactive = no such curve, though single readings can be large; an effect the other way counts as inactive or inconclusive. Potency is the fitted concentration of half-maximal effect.

SMILES | TGFb inhibitor | GLP1R ag | GLP-1R inv ag | ATXN viability | HepG2 tox-1 | ATXN2 expr inh | TGFb confirm | HepG2 tox-2 | TGFb CCL64 inh | TGFb COP inh
ON=C1c2ccccc2-c2ccc(F)cc21 | 1.6µM* | 7% | -12% | i | -16% | 11% | 9.2µM* | ? | -24% | 55%
Cc1ccc2nc3c(c(Nc4ccc(O)cc4)c2c1)CCC3 | ? | -11% | ? | ? | -38% | · | · | · | · | ·
O=S(=O)(/C=C/c1ccccc1)N1CCC(n2c(C3CCCO3)nc3cccnc32)CC1 (stereo not drawn) | · | · | · | i | · | · | · | · | · | ·
CC(C)C(NC(=O)c1ccco1)C(=O)NCC(c1ccco1)N1CCCCC1 (stereo not drawn) | 12% | -3% | 3% | i | 1% | -6% | · | · | · | ·
O=C1NC(c2cccc3ccccc23)Nc2ccccc21 (stereo not drawn) | 3.5µM* | ? | ? | ? | -29% | 14% | 2.6µM* | ? | 6.5µM* | 8%
O=C1c2cccnc2-c2ncccc21 | 16% | -11% | -7% | ? | -7% | -1% | · | · | · | ·
CC(=O)N(C1=C(Cl)C(=O)c2ccccc2C1=O)C1CCCCC1 | 2.8µM* | -21% | ? | · | -89% | ? | 3.3µM* | 8.2µM* | 4.6µM* | 10µM*
Cc1cccc(Cn2cc(C(=O)Nc3cc(F)ccc3F)ccc2=O)c1 | -7% | -3% | -23% | i | -12% | -2% | · | · | · | ·
Cc1ccc2c(c1)C/C(=C/c1ccc(N(C)C)cc1)C2=O | 15% | · | · | · | -21% | · | · | · | · | ·
Cc1ccc(OCCNC(=O)[C@H]2O[C@@H](n3cnc4c(N)ncnc43)[C@H](O)[C@@H]2O)cc1C | ? | 11% | 18% | i | -21% | -28% | ? | -10% | -2% | -20%
CCCCCc1cc(=O)oc2c(C(CCN3CCCC3)c3ccc4c(c3)OCO4)c(OC)cc(OC)c12 (stereo not drawn) | ? | · | · | · | -98% | · | · | · | · | ·
COc1cc(/C=C2\C=Cc3ccccc32)cc(OC)c1OC | 48% | · | · | · | -26% | · | · | · | · | ·
O=C(Nc1ccccc1)[C@@H]1CC=C[C@@H]2CCN(Cc3ccc(Cl)c(Cl)c3)C(=O)[C@@H]21 | 13µM* | 4% | ? | ? | -17% | -24% | 21µM* | ? | ? | 47%
Cc1ccc(N2CCN(C(=O)c3cc(C(=O)c4ccccc4C)c[nH]3)CC2)c(C)c1 | 18µM* | 4% | ? | ? | -29% | -30% | 6.5µM* | -26% | ? | 34%
CC(=O)Nc1ccc(C(=O)Nc2ccc3c(c2)N(C2CCCC2)C(=O)c2ccccc2S3)cc1 | 17% | · | ? | ? | -11% | -27% | · | · | · | ·
Cc1ccc(-c2nnc(-c3ccccc3)c(N3CCOCC3)n2)cc1 | 60% | 0% | 0% | i | -40% | -4% | · | · | · | ·
OCCN1CCN(CC(O)COc2ccc(Cl)cc2)CC1 (stereo not drawn) | 4% | -3% | ? | i | -5% | 1% | · | · | · | ·
COc1ccc(CC2=C(O)c3ccccc3C(=O)C2=O)cc1 | -12% | -5% | -10% | i | -2% | -7% | · | · | · | ·
Cc1c(C(=O)Oc2cccc3cccnc23)cccc1[N+](=O)[O-] | ? | -1% | -83% | i | -42% | -26% | -10% | 0% | ? | -12%
CCCS(=O)(=O)c1ccc(COC(=O)c2ccc(NC(C)=O)cc2)cc1 | ? | 6% | -1% | i | 0% | 13% | 1% | 7% | 2% | -14%
COc1ccc(Nc2nnc(-c3ccc(N4CCOCC4)c([N+](=O)[O-])c3)c3ccccc23)cc1 | ? | 1% | 4% | i | 4% | 4% | 4.1µM* | 2% | ? | 23%
CCO[C@@H]1OC(C(=O)NCc2ccccc2)=C[C@H](c2ccc(Br)cc2)[C@H]1CCCO | ? | 15% | ? | ? | -3% | ? | ? | -12% | ? | 7%
CCOC(=O)c1ccc(N2C(=O)c3n[nH]c(C)c3C2c2ccccn2)cc1 (stereo not drawn) | -7% | -5% | -2% | i | -11% | -5% | · | · | · | ·
Cc1ccc(-c2c(C(=O)NCc3ccc(F)cc3)oc(=O)c3ccccc23)cc1 | ? | -7% | ? | i | -35% | 1% | ? | -21% | -20% | -2%
COc1ccc2[nH]c(C)c(C(=O)CNc3nccs3)c2c1 | 8% | · | · | · | 14% | · | · | · | · | ·
CCCCn1c2c(c(=N)c3c1CCC3)CCC2 | ? | -1% | ? | i | 4% | ? | · | · | · | ·
CC(C)(C)c1ccc(Cn2nnc3c(=O)[nH]c(C4CCN(C(=O)c5ccco5)CC4)nc32)cc1 | 13µM* | 21% | ? | i | -20% | -19% | 18µM* | ? | -21% | 4%
O=C(NC1CCCCC1)C(c1cccnc1)N(C(=O)CCl)c1cccc(Cl)c1 (stereo not drawn) | 10µM* | -33% | ? | 11µM* | 22µM* | 20µM* | 5.8µM* | 9.2µM* | 4.6µM* | ?
CC(C)c1ccccc1NC(=O)Cn1c(/C=C/c2ccccc2)nc2ccccc21 | 10µM* | -1% | ? | ? | 13µM* | -15% | -24% | ? | ? | -10%
Cc1cccc(C2(c3cccc(C)c3)CC2C(=O)Nc2ccc([N+](=O)[O-])cc2O)c1 (stereo not drawn) | 7.9µM* | -5% | 2.5µM* | 18µM* | 11µM* | ? | 6.5µM* | 12µM* | 7.3µM* | 12%
